# “And” between values parts separate entries of the source, which are not always exact repeats. Identical values can stand only once. The panel holds about 79,000 compounds, 15% with a hit somewhere; the sample as a whole holds those more often. Values without a mark were called inactive. The source made the active and inactive calls. Rule as the data show it: active = growth inhibition above about 70%; inactive = the rest.
# How the values were obtained:
# [1] = NCI Yeast Anticancer Drug Screen. Data for the rad50 strain (AID 155);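 also: 0% = growth of vehicle-only cultures of the same strain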; conditions: S. cerevisiae rad50 strain growth inhibition, active compounds read high; at 50.0 µM unless noted
# Procedure, shortened: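 A DNA repair-deficient yeast mutant serves as the test organism; compound-induced growth inhibition is calculated against vehicle-treated cells.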
# [2] = NCI Yeast Anticancer Drug Screen. Data for the mec2-1 strain (AID 157); conditions: S. cerevisiae mec2-1 strain, active compounds read high; at 50.0 µM unless noted
# Procedure, shortened: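 Vehicle-treated cultures served as reference for growth inhibition of compound-exposed mec2-1 yeast.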
# [3] = NCI Yeast Anticancer Drug Screen. Data for the sgs1 mgt1 strain (AID 161);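 also: 0% = growth of cultures given vehicle only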; conditions: S. cerevisiae sgs1 mgt1 strain, active compounds read high; at 50.0 µM unless noted
# Procedure, shortened: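 Genetically altered yeast, compound exposure, growth inhibition relative to vehicle.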
# [4] = NCI Yeast Anticancer Drug Screen. Data for the cln2 rad14 strain (AID 165);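 also: 0% = growth equal to vehicle treated cultures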; conditions: S. cerevisiae cln2 rad14 strain, active compounds read high; at 50.0 µM unless noted
# Procedure, shortened: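 Each compound was tested on cln2 rad14 yeast. Inhibition of growth was calculated against vehicle-exposed controls.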
# [5] = NCI Yeast Anticancer Drug Screen. Data for the bub3 strain (AID 167); conditions: S. cerevisiae bub3 mutant strain, active compounds read high; at 50.0 µM unless noted
# Procedure, shortened: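 Inhibition values come from growth of compound-treated mutant yeast normalised to vehicle-treated controls.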
# [6] = NCI Yeast Anticancer Drug Screen. Data for the mlh1 rad18 strain (AID 175); conditions: S. cerevisiae mlh1 rad18 strain growth inhibition, active compounds read high; at 50.0 µM unless noted
# Procedure, shortened: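 Vehicle-treated cultures served as the reference for growth inhibition in a yeast strain carrying DNA damage repair alterations exposed to each compound.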
SMILES,growth inhibition [1],growth inhibition [2],growth inhibition [3],growth inhibition [4],growth inhibition [5],growth inhibition [6]
Nc1ncnc(N)c1NC(=O)c1ccc2ccccc2c1,8.95%,35.1%,-1.55%,-1.85%,-20.4%,-21.4%
Cc1cc2cc3c(=O)[nH]c(=O)[nH]c3nc2cc1C,-11.7%,1.65%,-19%,-8.6%,-27.2%,-0.05%
CCCC(=O)OC1CC(n2cc(F)c(=O)[nH]c2=O)OC1CO (stereo unspecified),8.6%,0.45%,11.6%,2.55%,7.85%,-28.6%
O=S1(=O)CCC12CC1c3ccccc3C2c2ccccc21 (stereo unspecified),-6.1%,-6.05%,-11.6%,-2.85%,-11.1%,-6.85%
c1ccc2c(c1)Cc1cc3ccccc3cc1C2,-32.2%,-44.9%,-29.5%,0.75%,-33.2%,-27.8%
O=S1(=O)CS/C(=N\C(=S)N(c2ccccc2)c2ccccc2)N1c1ccccc1,32.5%,-11.3%,-3.4%,18.2%,4.75%,2.2%
COc1ccc2c(c1)-c1c(ccc(OC)c1O)CC(c1ccccc1)[N+](C)(C)CC2 (stereo unspecified),-5.8%,10.7%,-5.55%,-12.4%,2.25%,-2.5%
C[N+]1(CCN[N+]2(C)CCCCC2)CCc2ccccc2C1 (stereo unspecified),-5.55%,-14.7%,-44.5%,-20.3%,-39.3%,-3.25%
CC(=O)c1sc2[n+](c1C)C(=O)/C(=C\c1ccccc1Cl)S2,15.7%,-17.6%,-1%,10.2%,-7.75%,-3%
OC1(Cc2ccccc2)CCCCCC1,-2.3%,1.3%,2.15%,-64.7%,-0.95%,1.95%
O=c1c(O)c(-c2cc(O)c(O)c(O)c2)oc2cc(O)cc(O)c12,13.7%,-21.1%,7.55%,1.1%,14.5%,-8.55%
O=C(O)/C=C(/CC(=O)O)C(=O)O,-34.9%,-11.3%,-17.2%,0.35%,-27.8%,-7.45%
O=C1CCc2nc(-c3ccccc3)ncc21,9.25%,0%,1.95%,-5.55%,-2.2%,-0.8%
NC(C(=O)O)c1ccc(CBr)cc1 (stereo unspecified),9.5%,-12.3%,-10.2%,4.25%,-1.6%,-64.5%
CCOC(=N)C1(O)CCCCC1,-9.05%,-6.75%,-13.4%,-5.1%,-3.8%,23.6%
CCOC(=O)/C=C1\SC(C)(C)C1NC(=O)OCc1ccccc1 (stereo unspecified),-73.2%,-30.5%,-6.15%,-18.1%,-0.2%,-15%
N/N=C1\CC2C3CC4(OCCO4)C4C3CC2C14 (stereo unspecified),1.6%,-4.7%,1.75%,6.55%,-7.6%,0.15%
C1CN(C23OC4(N5CCOCC5)C5C6CC(C7C6C4C72)C53)CCO1 (stereo unspecified),-18.9%,-3%,-3.9%,-43.1%,-0.05%,-11.2%
Oc1ccc(Br)cc1/C=N/c1nc2ccccc2s1.Oc1ccc(Br)cc1/C=N/c1nc2ccccc2s1.[Cu],38%,40.9%,0.05%,15.3%,-0.25%,43.5%
Cc1cc([N+](=O)[O-])ccc1P(=O)(O)O,8.55%,7.6%,0%,-0.65%,-3.8%,-7.95%
COC1(OC)CC2C(=O)N(Cc3ccccc3)C1CC2S(=O)(=O)c1ccccc1 (stereo unspecified),6.7%,-2.1%,-16.1%,22.8%,-2.3%,11.4%

SMILES,growth inhibition [1],growth inhibition [2],growth inhibition [3],growth inhibition [4],growth inhibition [5],growth inhibition [6]
Cc1ccc(C(=O)C[n+]2ccc3ccccc3c2)c(O)c1,-17.1%,-17.9%,-20.2%,-51.9%,-14.3%,1.25%
O=C1CSC(c2ccc(F)cc2F)N1c1nncs1 (stereo unspecified),13.4%,-3.7%,22.8%,-35.2%,-23.8%,24.2%
COc1ccc(/C=C/C(=O)O)c(OC)c1,1.25%,30.9%,-7.55%,25.2%,28.1%,-9.7%
NC(=S)Nc1ccc(-c2ccccc2)cc1,17.4%,25.9%,49.1%,-1.65%,22.8%,40.3%
COC(=O)C(Cc1nc2ccc(Cl)cc2[nH]c1=O)/C(=N\N)C(=O)Nc1cc(C)c(Cl)cc1S(=O)(=O)O (stereo unspecified),24.9%,-2%,5.5%,-70.3%,-3.35%,5.95%
CC(=O)Nc1ccc(S(=O)(=O)N/N=C(/C)c2ccccc2)cc1,-8.8%,-31.8%,1.05%,1.55%,-23.4%,-23.6%
CN1C(=O)N(C2CCCCC2)C(=O)C(C)(CN2CCCCC2)C1=O (stereo unspecified),12.7%,14.1%,12.2%,17.6%,-5.25%,12.2%
CC1CCC2(OC1)OC1CC3C4CC=C5CC(O)CCC5(C)C4CCC3(C)C1C2C (stereo unspecified),21.8% and 13.3%,16.9% and -23.6%,-1.5% and 3.2%,-3.95% and 4%,1.35% and 14.8%,32.9% and 15.3%
Cc1ccccc1S(N)(=O)=O,-17.7%,-28.1%,-22.6%,-42.2%,-6.95%,3.25%
CC1(O)C2CC3CC(C2)CC1C3 (stereo unspecified),-1.1%,-3.1%,-13.3%,-59%,13.2%,10.3%
CCCCCCC(=O)C/C(=N/NC(N)=S)C(=O)NC1C2CC3CC(C2)CC1C3 (stereo unspecified),-14.8%,-19.2%,-48.7%,29.4%,-2.3%,-34.5%
OC1C(SCc2ccccc2)OCC2OC3(CCCCC3)OC21 (stereo unspecified),-5.1%,-5.7%,-9%,-5.9%,1.75%,9.45%
Oc1ccccc1/C=N\N=C\NN/C=N/N=C/c1ccccc1O,-8.1%,-0.75%,-4%,13.8%,6.4%,5.55%
CC(=O)OCC1OC(OC(C)=O)C(NC(=O)c2ccccc2)C(OC(C)=O)C1OC(C)=O (stereo unspecified),-2.1%,-3.45%,-3.5%,-20.6%,17.4%,-1.5%
C=CCC(C)(O)CCC(C)(O)CC=C (stereo unspecified),-1.95%,-14.6%,-8.3%,1.2%,0.95%,8.2%
COc1cc2c(cc1OC)C(c1c(-c3c(Cl)cccc3Cl)noc1C)=NCC2,-3.8%,-14.9%,-11.8%,19.8%,3.2%,-4.25%
O=C(Nc1ccc(Cl)c(Cl)c1)N(CCO)Cc1ccccc1,88.7% (active),97% (active),97.2% (active),90% (active),95.5% (active),94.4% (active)
CC1CCC(C(C)C)C(NNC(N)=O)C1 (stereo unspecified),39.5% and 9.65%,12.7% and 3.8%,5% and 6.8%,14.3% and 3.4%,45% and -0.95%,15.9% and 9.6%
Cc1cc(N(CCCCl)CCCCl)ccc1C=Nc1cc(Cl)c(O)c(Cl)c1,71.8% (active),6.15%,84.8% (active),-13.9%,53%,57.2%
O=C1OC(c2ccccc2)=N/C1=C\c1ccccc1,-24% and 23.1%,-12.6% and 10.6%,-15.5% and 20.9%,-5.7% and -23.2%,3.9% and -15.2%,-8.7% and 26.8%
